# L major viab = Leishmania major promastigote growth inhibition | hit rate 9% among 200,000 | inhibition, % at 10 µM | Leishmania major promastigotes, resazurin fluorescence viability; in the data active = inhibition above about 50%;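 also: promastigotes grown with compound for 44 hours at 28 °C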
# ROMK primary = human ROMK K+ channel modulation, primary screen. P48048. hit rate 2% among 130,000. AID 1918. B-score at 10 µM. Tet-inducible ROMK, thallium flux fluorescence; actives lie on both sides;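 active = signal ratio slope over the read window, or its plate-corrected B-score, at least 3 SD from the plate mean, either direction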;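 also: B-score of the F/F0 ratio slope over 7 to 12 s after thallium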
# Insulin prom inh = TRM-6 insulin promoter activity inhibition; TRM-6 cells (human fetal islet line), insulin promoter-eGFP reporter, imaging; reporter expression induced with tamoxifen; inhibition, % at 2 µM; hit rate 0.9% among 130,000; AID 1273;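 active = inhibition above the mean plus 3 SD, with well images judged a real hit on visual review, cut at about 60% in these data, passing the limit was not always enough; inconclusive = inhibition over the cutoff but images rejected on review; inactive = inhibition not above the cutoff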
# Ins promoter up = MIN6 insulin promoter up-regulation; AID 1625; z-score at 5 µM; hit rate 0.3% among 190,000; MIN6 insulin promoter-GFP reporter, high-content imaging; stronger effect = higher value;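 active = z-score above 3 at 5 µM with at least 500 cells counted in the well; inconclusive = wells under 500 cells, flagged as cytotoxic or low count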
# Cl transport mod = modulates chloride dependent transport by human KCC2; Q9H2X9; KCC2 cells, thallium flux FluoZin-2 fluorescence; B-score of Tl+ flux slope (higher = more flux/activation; lower = inhibition) at 10 µM; hit rate 2.2% among 190,000; AID 1456;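 active = thallium flux slope and its plate-corrected score both differing from the plate sample mean at a set confidence after two filtering rounds, in either direction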;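 also: slope of fluorescence scaled to starting intensity during 10 to 20 s after thallium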
# Target sequence (Q9H2X9 whole entry, looked up): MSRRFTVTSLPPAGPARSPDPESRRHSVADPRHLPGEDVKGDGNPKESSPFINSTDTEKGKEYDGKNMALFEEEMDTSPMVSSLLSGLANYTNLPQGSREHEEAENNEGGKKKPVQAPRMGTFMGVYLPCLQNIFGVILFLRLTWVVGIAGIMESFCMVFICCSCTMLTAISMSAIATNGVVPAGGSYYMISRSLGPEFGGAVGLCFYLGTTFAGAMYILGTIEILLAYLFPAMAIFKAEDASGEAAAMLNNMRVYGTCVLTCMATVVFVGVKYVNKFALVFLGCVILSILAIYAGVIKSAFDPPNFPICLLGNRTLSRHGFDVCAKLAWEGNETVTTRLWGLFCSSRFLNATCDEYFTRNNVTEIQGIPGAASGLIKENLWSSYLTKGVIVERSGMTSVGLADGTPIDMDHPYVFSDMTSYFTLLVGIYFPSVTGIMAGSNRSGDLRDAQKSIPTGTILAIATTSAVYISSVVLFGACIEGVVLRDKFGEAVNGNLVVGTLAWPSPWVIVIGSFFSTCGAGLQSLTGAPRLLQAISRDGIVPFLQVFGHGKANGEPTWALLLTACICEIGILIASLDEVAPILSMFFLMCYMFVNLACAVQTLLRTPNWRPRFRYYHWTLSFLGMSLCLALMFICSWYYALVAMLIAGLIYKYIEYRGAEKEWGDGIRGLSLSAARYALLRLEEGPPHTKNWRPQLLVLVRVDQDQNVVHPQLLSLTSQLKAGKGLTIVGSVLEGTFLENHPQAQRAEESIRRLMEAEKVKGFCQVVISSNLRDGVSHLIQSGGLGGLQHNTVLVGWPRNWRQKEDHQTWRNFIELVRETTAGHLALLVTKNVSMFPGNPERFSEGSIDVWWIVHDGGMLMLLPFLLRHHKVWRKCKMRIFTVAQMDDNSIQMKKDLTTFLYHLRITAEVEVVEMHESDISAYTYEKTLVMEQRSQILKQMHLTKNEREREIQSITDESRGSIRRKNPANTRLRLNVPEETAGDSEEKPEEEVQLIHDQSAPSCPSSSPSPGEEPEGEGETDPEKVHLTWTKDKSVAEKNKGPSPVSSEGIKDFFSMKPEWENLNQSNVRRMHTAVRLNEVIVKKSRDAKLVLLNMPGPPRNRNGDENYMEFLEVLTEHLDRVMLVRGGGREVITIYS
# WT yeast gro inh = growth inhibition of WT yeast, mitochondrial fusion screen. mitochondrial fusion phenotypic screen, WT strain. inhibition, % at 10 µM. hit rate 2.1% among 190,000. AID 1362; in the data active = inhibition above about 58%; tested in S. cerevisiae
# KCC2 sec1 = KCC2 (human) modulation, secondary assay; shares compounds with Cl transport mod; HEK293-KCC2, thallium flux, FluoZin2 fluorescence; stronger effect = higher value; normalised thallium flux (F/F0 slope) at 10 µM; hit rate 15% among 3,700;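 active = thallium flux slope above the same plate's solvent-only control mean plus 3 SD; inconclusive = the two replicate wells disagree; inactive = no significant difference from solvent-only control wells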
# KCC2 bumet counter = bumetanide-insensitive thallium flux in KCC2 cells with ouabain, counter-screen. shares compounds with Cl transport mod. HEK293-KCC2 + bumetanide/ouabain, thallium flux FluoZin2; stronger effect = higher value. normalized thallium flux at 10 µM. hit rate 49% among 3,700. AID 1714;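 active = thallium entry rate above the same plate's blocked-transporter control wells by more than 3 SD; inconclusive = the two repeat wells disagree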;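 also: raw slope of fluorescence over initial fluorescence between 10 and 20 s after thallium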
# KCC2 secondary2 = KCC2 (human) modulation, second secondary assay | normalized thallium flux at 10 µM | shares compounds with Cl transport mod | HEK293-KCC2, thallium flux FluoZin2 fluorescence; actives lie on both sides; F/F0 rise rate, 10–20 s post-thallium | hit rate 23% among 3,700;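 active = thallium flux slope more than 3 SD above or below the plate's solvent-only control mean, mostly below; inconclusive = the two repeat wells disagreed; inactive = no significant shift from solvent-only controls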;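 also: raw slope with 0.1% DMSO as baseline and bumetanide as block control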
# HEK293 Tl flux = counter-screen for KCC2 modulators: effect in parental HEK293 cells | thallium flux FluoZin2, ouabain; baseline-ratio fluorescence slope, 10–20 s after thallium | hit rate 46% among 3,700 | AID 1716 | shares compounds with Cl transport mod | thallium flux rate (normalised fluorescence) at 10 µM;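 active = thallium flux rate significantly above the same plate's solvent-only control wells, beyond their mean plus 3 SD; inconclusive = the two replicate wells gave conflicting results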
# KCC2 ouabain = confirmation of human KCC2 modulators with ouabain; raw Tl+ flux slope (below DMSO = inhibition, above = activation) at 10 µM; HEK293-KCC2, thallium flux FluoZin2 fluorescence; bidirectional: low = inhibitor, high = activator; hit rate 48% among 3,700; AID 1717; shares compounds with Cl transport mod;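 active = thallium flux slope beyond 3 SD from same-plate DMSO control mean in most replicates, usually higher, sometimes lower; inconclusive = repeat tests gave conflicting results; inactive = no significant difference from controls in most replicates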;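 also: slope of initial-normalized fluorescence between seconds 10 and 20 after thallium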
# HEK counter2 = counter-screen for KCC2 modulators: effect in parental HEK293 cells; hit rate 33% among 3,700; thallium flux FluoZin-2 fluorescence slope; shares compounds with Cl transport mod; thallium flux slope at 10 µM;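 active = thallium flux slope above the same plate's solvent-control mean plus 3 SD in both duplicate wells; inconclusive = duplicate wells that disagreed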;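 also: run without ouabain in cells lacking the KCC2 cotransporter; slope of fluorescence scaled to its starting value between 10 and 20 s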
# Active calls of the source: *; ? = inconclusive; nt = not tested or not shown. Compounds with a hit are over-represented: about 12% of the library has one in this group of screens.
SMILES,L major viab,ROMK primary,Insulin prom inh,Ins promoter up,Cl transport mod,WT yeast gro inh,KCC2 sec1,KCC2 bumet counter,KCC2 secondary2,HEK293 Tl flux,KCC2 ouabain,HEK counter2
CC(C)c1ccc(NC(=O)c2cnn(-c3ccccc3)c2NC(=O)c2ccco2)cc1,10,nt,nt,-0.08,-3.7*,7,0.0069,?,0.026*,0.0073,?,0.011
Fc1ccc(NC(=S)NCCc2ccc(Cl)cc2)cc1,17,-0.94,-40,0.33,-1.5,57,nt,nt,nt,nt,nt,nt
COc1ccc(OC)c(NC(=O)C2CCN(S(=O)(=O)c3c(C)noc3C)CC2)c1,36,-0.14,-4,-0.28,-0.024,18,nt,nt,nt,nt,nt,nt
CC(NC(=O)C(C)(C)C)C(c1cccs1)N1CCOCC1 (stereo not given),nt,nt,nt,0.83,0.51,nt,nt,nt,nt,nt,nt,nt
Cn1nnc(-c2ccc(OCc3ccccc3F)cc2)n1,-12,nt,52,0.52,-0.76,14,nt,nt,nt,nt,nt,nt
Cc1noc(C)c1CSc1ncnc2sc3c(c12)CCCCC3,7,0.7,-50,0.14,78*,42,0.033*,0.16*,?,0.078*,0.11*,0.028*
Cc1cc(=O)c2cc(C(=O)c3ccccc3)ccc2[nH]1,nt,nt,nt,-0.61,nt,nt,nt,nt,nt,nt,nt,nt
C=CCOc1ccc(CNc2nn[nH]n2)cc1,-5,-0.55,15,-0.07,0.17,2,nt,nt,nt,nt,nt,nt
COc1ccc(/C=C/C(=O)OCc2cccc([N+](=O)[O-])c2)cc1,16,0.32,36,-0.2,-1.8,-1,nt,nt,nt,nt,nt,nt
CCCOc1cccc(-c2cc(C(=O)NN)c3ccccc3n2)c1,-9,-1,7,0.18,22*,20,0.0065,0.0044,0.029,0.0073,0.019,0.0096
COc1cc(C(=O)N2CCN(C/C=C/c3ccccc3)CC2)cc(OC)c1OC,3,-0.18,-5,nt,-0.53,-24,nt,nt,nt,nt,nt,nt
O=C(NCCSc1ccccc1)c1ccc(CN2CCOCC2)cc1,nt,nt,nt,-0.47,-0.35,nt,nt,nt,nt,nt,nt,nt
O=c1ccc(Cc2ccccn2)n[nH]1,-6,1,31,nt,2.4*,-19,0.0098,0.0063,0.036,0.008,0.022,0.011
CCN(C(=O)c1cn(C)c(=O)c2cc(OC)c(OC)cc12)c1cc(C)ccc1C,11,nt,nt,-0.16,-1.6,-13,nt,nt,nt,nt,nt,nt
CC(C)(CC(=O)O)CC(=O)Nc1ccc(Oc2ccc(C(C)(C)C)cc2)nc1,nt,nt,nt,nt,4.8*,nt,0.0056,0.0044,0.03,0.0072,0.019,0.0098
CCCc1cc(=O)[nH]c(SCC(=O)NC(=O)OCC)n1,1,-0.44,27,0.25,-0.71,8,nt,nt,nt,nt,nt,nt
Cc1cc(C(=O)CN2CCCCC2)c(C)n1-c1ccc(F)cc1,12,nt,nt,-0.55,0.15,-7,nt,nt,nt,nt,nt,nt
CN(C)C(=S)NC(=O)C12CC3CC(C)(CC(C)(C3)C1)C2,nt,nt,nt,-0.31,17*,nt,?,0.039*,0.034,0.016*,0.025*,0.02*
Cc1ccccc1-n1c(-c2ccc3ccccc3n2)n[nH]c1=S,nt,nt,nt,-0.14,11*,nt,0.011,0.023*,0.035,?,?,0.013
CCN(C(=O)Cc1cccs1)c1nnc(-c2cccnc2)s1,-1,nt,-64,1.5,-0.84,-2,nt,nt,nt,nt,nt,nt
O=C(Nc1ccc(S(=O)(=O)NCc2ccco2)cc1)c1ccc2ccccc2n1,52*,-0.0069,nt,-0.19,nt,21,0.0087,0.0061,0.035,0.0046,0.02,0.011
O=C(O)CNCC1COc2ccccc2O1 (stereo not given),-7,nt,-45,-0.29,0.95,23,nt,nt,nt,nt,nt,nt

# Screens: PubChem BioAssay, several laboratories
